These results are taken from PubChem BioAssay AID686979 (National Center for Advancing Translational Sciences (NCATS), 2013).

Each structure is given as a SMILES string. “And” between values parts separate entries of the source, which are not always exact repeats. Equal values may be shown once. In all, about 420,000 compounds went through this assay and about 50,000 (12%) were called active. Where a call stands in place of a potency, no number is given. Roughly 26% stayed inconclusive and do not appear here. This is one part of a sample in which actives are shown more often than they occur. The call rests on the fitted dose curve; in most records, active means well fitted inhibition curve with a large enough effect; inconclusive means small, poorly fitted or top-dose-only effect; inactive means flat fitted curve, though single readings scatter.
Potency means the concentration at half of the fitted maximal effect.

The experiment in a line: qHTS for Inhibitors of human tyrosyl-DNA phosphodiesterase 1 (TDP1): qHTS in cells in presence of CPT. Further: nearly all actives have a fitted effect of over 55% in size. To be noted: chicken DT40 Tdp1-/-;hTDP1 cells + 20 nM CPT, ATP luminescence, 48 h; series mostly up to 46.2 µM. The method, boiled down:
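Chicken DT40 Tdp1-/- cells stably complemented with human TDP1 were seeded at 400 cells/well in medium containing 20 nM camptothecin, exposed to pin-transferred compounds, and grown at 37 °C for at least 48 hr. Viability was read as ATP luminescence.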
As for `CC(C)NS(=O)(=O)c1ccc(CCC(=O)N2CCOCC2)cc1`, the Potency entry is “inactive”. In the case of `COc1ccc(C2C(=O)N(C3CCCCCC3)CC(=O)N2CCc2ccc(Cl)cc2)cc1OC` (stereo not drawn), the Potency was 23.1 µM (active).

With `CC(C)N=C1CCCC1C(=S)SSC(=S)C1CCCC1=NC(C)C` (stereo not drawn), the Potency is 0.0366 µM (active). The result for `Cc1ccc(CN2C(=O)CCC2C(=O)NCCCN2CCCCC2C)cc1` (stereo not drawn) reads “inactive”. The result for `COc1ccc(-c2c(NC(=O)c3ccco3)oc3ccc(Cl)cc3c2=O)cc1` reads “inactive”; that for `NC(=O)CC[C@@H]1NC(=O)[C@@H]2CCCN2C(=O)c2cc([N+](=O)[O-])cc(F)c2NCCC[C@@H](C(N)=O)NC1=O`, “inactive”. Turning to `O=C(c1cccc([N+](=O)[O-])c1)N1CCN(Cc2ccccc2)CC1`, the Potency result was “inactive”. The result for `CCCCCn1c(CCNC(=O)c2ccc(F)cc2)nc2ccccc21` reads 23.1 µM (active); that for `Cc1ccc(C)c(NC(=O)CN(C)C(=O)c2ccc3ncsc3c2)c1`, “inactive”; that for `CC(NC(=O)Nc1ccccc1)C(c1cccs1)N1CCN(c2ccccc2)CC1` (stereo not drawn), 13 µM (active).

As for `O=Cc1cn(Cc2ccccc2)nc1-c1cccnc1`, the Potency entry was “inactive”. Regarding `O=C(Nc1ccc(NC(=O)c2cccs2)cc1)c1ccc2ccccc2c1`, the Potency entry was “inactive”.

Turning to `O=[N+]([O-])c1ccc(COc2ccccc2CN2CCOCC2)cc1`, the Potency is 23.1 µM (active). As for `CC(=O)c1c(C)n(-c2ccc(N(C)C)cc2)c2ccc(OCC(N)=O)cc12`, the Potency is 18.4 µM (active). The result for `O=C(COC(=O)C1CC2CCCC(C1)C2=O)NC(=O)c1ccccc1` (stereo not drawn) reads “inactive”; that for `COc1cccc(Cn2c(=O)c(-c3ccccc3)nc3cnc(OC)nc32)c1`, “inactive”; that for `Cc1cc(C(F)(F)F)nc(SCC(=O)Nc2nccs2)n1`, “inactive”. The result for `O=C(N/N=C/c1c[nH]c2ccccc12)c1cc2ccccc2o1` reads 14.6 µM (active); that for `COc1ccc(-c2noc(CCC(=O)N(C)c3ccccc3C)n2)cc1`, “inactive”. The result for `O=C(Nc1cccnc1)c1ccc(Cl)c([N+](=O)[O-])c1` reads “inactive”; that for `CC(=O)NCCNC(=O)c1cc(-c2cccc3ccccc23)nc2ccccc12`, “inactive”.

Turning to `COc1ccc(C(=O)CN(C(=O)c2ccc(Cl)cc2)N2C(=O)c3ccccc3C2=O)cc1`, the Potency result was “inactive”.

On to `O=C(NCc1ccco1)/C(=C\c1cccc([N+](=O)[O-])c1)NC(=O)c1ccco1`, for which the Potency entry is “inactive”. Consider `O=C(CCC(=O)N/N=C/c1ccc(Br)o1)N/N=C/c1ccc(Br)o1`, for which the Potency result was “inactive”.

Consider `Cc1cc(C)n(-c2ccc3nncn3n2)n1`, for which the Potency result is “inactive”. The result for `O=C(CCc1ccccc1)NNC(=O)c1ccc(Br)cc1` reads “inactive”. `COc1ccc(-c2noc(CNC(=O)C(C)Oc3ccccc3)n2)cc1` (stereo not drawn): the Potency result is “inactive”. The result for `C/C(=N\NC(=S)NC(C)C)c1ccc(C(C)(C)C)cc1` reads 23.1 µM (active); that for `Cn1c(SCC(=O)c2ccccc2)ncc(C(=O)Nc2ccc(F)cc2)c1=O`, “inactive”.

As to `COc1ccc(CCN(C(=O)COc2ccccc2)c2nc(-c3ccccc3)cs2)cc1OC`, the Potency entry is “inactive”.

For the compound `COc1ccc2nc(Nc3nc(-c4cc5ccccc5oc4=O)cs3)sc2c1`, the Potency was 5.8 µM (active). The result for `COc1cccc(CNC(=O)CSc2c3c(nc4cc(Cl)ccc24)CCCC3)c1` reads 23.1 µM (active); that for `O=C(O)COc1ccc(/C=N/O)cc1Br`, “inactive”. On to `CCc1nn(CC(=O)N2CCN(c3cccc(C(F)(F)F)c3)CC2)c(=O)c2cc3occc3n12`, for which the Potency result was “inactive”. As to `CCCOc1ccc(C(=O)C(CCC(CNCC)C(=O)c2ccc(OCCC)cc2)CNCC)cc1` (stereo not drawn), the Potency is 0.651 µM (active). The result for `Cc1ccc(S(=O)(=O)NCC(=O)Nc2ccc3c(c2)OCCO3)cc1` reads “inactive”; that for `O=C(CSc1nnnn1-c1ccccc1)NCc1ccco1`, “inactive”.

Regarding `O=[N+]([O-])c1cccc(C=NN=Cc2ccccc2O)c1`, the Potency entry was “inactive”. Turning to `Clc1ccc(CSc2nnc3c(n2)[nH]c2ccccc23)cc1`, the Potency result is “inactive”.

Consider `Nc1ncnc2c1ncn2[C@@H]1O[C@H](C(=O)NCC(F)(F)F)[C@@H](O)[C@H]1O`, for which the Potency entry is “inactive”. `CCc1nc2sc(C(=O)O)c(N)c2c2c1CCCC2`: the Potency entry was “inactive”.

Take `O=C(CCS(=O)(=O)c1cc(Br)cc2c1N(C(=O)C1CC1)CC2)Nc1ccc(Br)cc1F`: the Potency entry was “inactive”.

Consider `CCOc1ccc(S(=O)(=O)N/N=C(\C)c2ccc(Cl)c(Cl)c2Cl)cc1`, for which the Potency entry was “inactive”. The result for `O=C(Nc1ccccc1)c1ccc(NC(=O)c2cccs2)cc1` reads “inactive”. The result for `C/C(=N/NS(=O)(=O)c1ccccc1)c1ccc(NC(=O)C(F)(F)F)cc1` reads “inactive”; that for `COc1ccc([N+](=O)[O-])cc1NC(=O)COC(=O)/C=C/c1ccco1`, “inactive”. For the compound `CCOc1cc(C)c(S(=O)(=O)NCc2ccccn2)cc1C`, the Potency result was “inactive”. The result for `CCOC(=O)C1CCN(C(=O)c2cccc(S(=O)(=O)N(CC)c3ccccc3)c2)CC1` reads 14.6 µM (active). For the compound `CC(=O)N(O)CCCCCNC(=O)CCC(=O)N(O)CCCCCNC(=O)CCC(=O)N(O)CCCCCNC(=O)CCC(=O)O`, the Potency entry was “inactive”.

Turning to `CCCNC(=O)c1ccc(N2CCC3(CC2)CC(c2cccc(Br)c2)=NO3)c(NC(=O)c2ccco2)c1`, the Potency is 5.17 µM (active).

Turning to `O=C(COC(=O)c1cccs1)NCc1cccs1`, the Potency result is “inactive”.

On to `COc1cc2nc(Cl)nc(NCCO)c2cc1OC`, for which the Potency result is “inactive”. The result for `CCOC(=O)C1(S(=O)(=O)c2ccc(Cl)cc2)CCN(Cc2ccccc2)CC1` reads “inactive”.

Consider `COc1ccc(-c2nc3sc(CCNC(=O)C(C)(C)C)c(C)n3n2)cc1`, for which the Potency is 29.1 µM (active). The result for `CC(C)CN1CCNC(=O)C1CC(=O)N(C)CC1CCOCC1` (stereo not drawn) reads “inactive”; that for `CC1(c2cccc(N)c2)OCCO1`, “inactive”; that for `COc1c(Br)cc2c(C)c(C(=O)N3CCOCC3)oc2c1Br`, 20.6 µM (active).

On to `COc1ccc2oc(=O)c(C(=O)NCc3ccccn3)cc2c1`, for which the Potency result was “inactive”. As to `CCOc1ccc(C(=O)Nc2ccc(S(=O)(=O)NCC3CCCO3)cc2)cc1OCC` (stereo not drawn), the Potency entry is “inactive”.

As to `CCC(=O)Nc1nc(OC)cc(OC)n1`, the Potency result is “inactive”. The result for `COC(=O)C1CCCCN1C(=O)c1ccc(OC2CCN(C(C)=O)CC2)c(OC)c1` (stereo not drawn) reads “inactive”; that for `O=C(c1[nH]ncc1-c1ccc(Cl)cc1)C1CO1` (stereo not drawn), 1.03 µM (active). The result for `CC(C)n1c(O)c(N=Nc2ccccn2)c2ccccc21` reads “inactive”; that for `Cc1cc(C)n2nc(SCC(N)=O)nc2n1`, “inactive”. For `Cn1c2ccccc2c(=O)c2c(=O)n(Cc3ccco3)c(COc3ccccc3)nc21`, the Potency is 18.4 µM (active).

Consider `CC1(C)C[C@H]2C3=CCC4[C@@]5(C)CC[C@H](O)[C@](C)(CO)C5CC[C@@]4(C)[C@]3(C)C[C@@H](O)[C@@]2(CO)[C@@H](O)[C@@H]1O` (stereo partly drawn), for which the Potency entry is “inactive”. With `Cc1ccc(C(=O)Nc2c(C#N)c(C)c(C)n2Cc2ccccc2)cc1`, the Potency is 25.9 µM (active). The result for `C=CCn1c(SCC(=O)NCCCO)nc2sc3c(c2c1=O)CCC3` reads “inactive”; that for `CCOc1ccc(-c2nnn(CC(=O)N3CCN(c4ccc(F)cc4)CC3)n2)cc1OCC`, “inactive”.

With `COCCNC(=S)N(CCc1c(C)[nH]c2ccc(C)cc12)Cc1cccnc1`, the Potency result was “inactive”. The result for `Cc1ccc(C(C(=O)NCC2CCCO2)N(C(=O)c2snc(C(N)=O)c2N)c2ccc(C(C)C)cc2)o1` (stereo not drawn) reads 23.1 µM (active); that for `Cc1csc(NC(=O)C2=COCCO2)n1`, “inactive”. As for `CCOc1ccccc1N(CC(=O)Nc1ccccc1C(=O)OC)S(C)(=O)=O`, the Potency result was “inactive”. The result for `CCOC(=O)C1=CN(Cc2ccc(Br)cc2)S(=O)(=O)NC1C` (stereo not drawn) reads “inactive”; that for `CNS(=O)(=O)c1ccc(NC(=O)Nc2ccc3c(c2)OCO3)cc1`, “inactive”; that for `CCc1nn(CC(=O)N2CCN(c3cc(C)ccc3C)CC2)c(=O)c2cc3occc3n12`, “inactive”. With `CC1CCN(Cc2nc(-c3ccc(Cl)cc3)no2)CC1`, the Potency result was “inactive”. Turning to `Cc1cccc[n+]1CC(=O)c1ccccc1`, the Potency entry was “inactive”.

As for `CC1O[C@H](OC2C(COC3OC(CO)C(O)[C@H](O)C3O)OC(OC3CC[C@]4(C)C(CC[C@@]5(C)[C@@H]4C=C[C@]46OC[C@@]7(CCC(C)(C)C[C@H]74)C(O)C[C@@]56C)C3(C)C)C(O)C2O)C(O)C(O)C1O` (stereo partly drawn), the Potency entry is “inactive”. The result for `FC(F)(F)c1ccccc1-c1cc(NCc2ccccc2)ncn1` reads 7.31 µM (active); that for `CC[C@]1(O)C[C@@H]2CN(CCc3c([nH]c4ccccc34)[C@@](C(=O)OC)(c3cc4c(cc3OC)N(C)[C@H]3[C@@](O)(C(=O)OC)[C@H](OC(C)=O)[C@]5(CC)C=CCN6CC[C@]43[C@@H]65)C2)C1`, 65.1 nM (active) and 47.3 nM (active) and 146 nM (active); that for `CC(C)(C)Cc1nnc(NC(=O)c2cc(-c3ccccc3)nc3ccccc23)s1`, “inactive”. Regarding `Cc1ccc(NC(=O)C2CCCN2C(=O)OCc2ccccc2)cc1C` (stereo not drawn), the Potency entry was “inactive”. Regarding `Cc1csc2nc(COc3ccc(NC(=O)COc4ccccc4)cc3)cc(=O)n12`, the Potency result is “inactive”. In the case of `COc1ccc(NC(=O)c2cnc(Nc3ccc(C)c(Cl)c3)c3ccccc23)cc1OC`, the Potency entry is “inactive”. The result for `CCN(C(=O)CSc1ncnc2c1cnn2-c1ccccc1)C1CCS(=O)(=O)C1` (stereo not drawn) reads “inactive”; that for `O=C(COC(=O)c1n[nH]c2ccccc12)Nc1ccccc1Br`, “inactive”. The result for `Cc1nc([N+](=O)[O-])cn1CC(=O)Nc1ccc2c(c1)OCO2` reads “inactive”; that for `CCc1ccccc1N(C)C(=O)C1CCCN(c2ncnc3onc(-c4ccc(F)cc4)c23)C1` (stereo not drawn), 13 µM (active).

For the compound `CCOC(=O)c1cnc(-c2ccccc2)nc1Oc1ccc(C)cc1`, the Potency result was “inactive”. The result for `COc1ccc(NC(=O)CSc2nc(SC)ns2)c(OC)c1` reads “inactive”; that for `O=C(O)CCCN1C(=O)c2ccccc2Sc2ncccc21`, “inactive”. Take `COc1ccc(NC(=O)CC2C(=O)NC3CCCCC3N2C(=O)c2ccc(F)cc2)cc1` (stereo not drawn): the Potency entry is “inactive”. The result for `Cc1ccc(CSCC(=O)N(C)CC(=O)Nc2cccc(F)c2)cc1` reads “inactive”; that for `O=C(Nc1nonc1-c1ccc(Cl)cc1)c1ccco1`, “inactive”; that for `Cc1ccsc1/C=N/n1c(=S)[nH]nc(C)c1=O`, 16.4 µM (active). The result for `CCN(CCCNC(=O)CCn1c(=O)[nH]c2ccsc2c1=O)c1ccccc1` reads “inactive”. The result for `Cc1cccc(OCCSc2nc3ccc(NC(=O)COc4ccccc4C)cc3s2)c1` reads “inactive”. Regarding `Cc1ccc(CN2CCNC(=O)C2CC(=O)NCc2csc(C(C)C)n2)cc1` (stereo not drawn), the Potency entry was “inactive”. The result for `COc1cccc(-n2ccn(CC(=O)NCc3ccc(C)cc3)c(=O)c2=O)c1` reads “inactive”; that for `COc1ccccc1CNC(=O)CCn1c(=O)sc2ccccc21`, “inactive”; that for `Cc1noc(C)c1C(=O)OC(C)C(=O)Nc1ccc2c(c1)OCO2` (stereo not drawn), “inactive”. The result for `Cc1cccc(N2CCN(C3=C(c4ccccc4)C(=O)c4ccccc43)CC2)c1C` reads 7.31 µM (active).
